# Records with an inconclusive call do not appear. Where a call stands in place of a potency, no number is given. Unmarked numbers belong to inactive results. The source made the active and inactive calls. Unless noted, calls follow the shape of the dose curve; as a rule, active = well fitted curve in the direction sought with a large enough effect; inconclusive = small, poorly fitted or top-dose-only effect, or another doubt; inactive = no such curve, though single readings can be large; an effect the other way counts as inactive or inconclusive.
# Assays:
# [1] = qHTS for Inhibitors of Plasmodium falciparum (DD2) proliferation (AID 504314);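 also: parasite DNA measured by SYBR Green fluorescence after red cell lysis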
# Outline: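 Erythrocytes infected with P. falciparum Dd2 (0.3% parasitemia, 2.5% hematocrit) exposed to compound 72 h at 37C, 5% CO2. Parasite DNA quantified by SYBR Green fluorescence after saponin/Triton lysis overnight; normalized to 0.29 uM artemisinin and DMSO.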
# [2] = qHTS for Inhibitors of Plasmodium falciparum (GB4) proliferation (AID 504315); also: nearly all actives have a fitted effect of over 50% in size
# Outline: (§1)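 Erythrocytes infected with P. falciparum line (0.3% parasitemia, 2.5% hematocrit final) incubated with compounds 72 h at 37 °C, 5% CO2; SYBR Green lysis buffer added, fluorescence read next day. Normalized to 0.29 uM artemisinin and DMSO.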
# [3] = qHTS for Inhibitors of Plasmodium falciparum (7G8) proliferation (AID 504316); also: nearly all actives have a fitted effect of over 65% in size; also: potency is read from the fitted curve at half-maximal effect
# Outline: as §1
# [4] = qHTS for Inhibitors of Plasmodium falciparum (CP250) proliferation (AID 504320)
# Outline: as §1
# [5] = target: Atrial natriuretic peptide receptor 1 (Homo sapiens) (UniProt P16066); test: Natriuretic polypeptide receptor (hNpr1) antagonism - Pilot CMLD screen (AID 1347052; calls by dose curve;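 also: HEK293 cells with hNpr1 stimulated by hNppA peptide at 0.1 nM; cGMP level read as GloSensor luciferase luminescence after agonist stimulation; series mostly up to about 9.2 µM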)
# Sequence of Atrial natriuretic peptide receptor 1 (Homo sapiens) (P16066 whole entry, looked up): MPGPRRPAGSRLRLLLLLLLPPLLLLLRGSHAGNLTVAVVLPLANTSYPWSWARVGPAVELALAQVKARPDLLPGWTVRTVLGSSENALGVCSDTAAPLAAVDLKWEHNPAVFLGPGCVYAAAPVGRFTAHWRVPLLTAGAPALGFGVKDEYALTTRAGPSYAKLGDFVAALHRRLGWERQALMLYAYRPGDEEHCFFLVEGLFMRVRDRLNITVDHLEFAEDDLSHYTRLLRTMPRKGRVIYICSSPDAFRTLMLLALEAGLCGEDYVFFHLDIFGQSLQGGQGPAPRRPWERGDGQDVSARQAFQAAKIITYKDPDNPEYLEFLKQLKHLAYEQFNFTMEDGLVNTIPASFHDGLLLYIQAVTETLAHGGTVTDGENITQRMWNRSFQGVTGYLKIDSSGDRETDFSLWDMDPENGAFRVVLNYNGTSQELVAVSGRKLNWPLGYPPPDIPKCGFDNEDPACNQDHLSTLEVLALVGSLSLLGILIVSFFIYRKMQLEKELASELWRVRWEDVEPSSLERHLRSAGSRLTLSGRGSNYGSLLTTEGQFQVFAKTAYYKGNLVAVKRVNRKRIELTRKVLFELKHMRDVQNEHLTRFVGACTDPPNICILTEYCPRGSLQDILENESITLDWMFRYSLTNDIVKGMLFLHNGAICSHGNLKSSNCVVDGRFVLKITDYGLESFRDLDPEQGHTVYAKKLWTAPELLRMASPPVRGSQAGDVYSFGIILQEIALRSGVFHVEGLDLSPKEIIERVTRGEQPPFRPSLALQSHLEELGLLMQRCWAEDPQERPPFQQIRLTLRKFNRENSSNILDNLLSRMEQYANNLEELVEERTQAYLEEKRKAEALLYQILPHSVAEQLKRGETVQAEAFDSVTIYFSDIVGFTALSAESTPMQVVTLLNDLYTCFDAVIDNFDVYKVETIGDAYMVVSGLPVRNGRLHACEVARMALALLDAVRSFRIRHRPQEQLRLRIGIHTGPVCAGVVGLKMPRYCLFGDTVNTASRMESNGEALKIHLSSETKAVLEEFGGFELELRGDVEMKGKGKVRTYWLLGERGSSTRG
SMILES,Potency [1],Potency [2],Potency [3],Potency [4],Potency [5],"activity, negative = inhibition [1]"
COc1ccc(COC(=O)NN=C2C[C@@H](O)[C@@H](O)[C@@H]3[C@H]4C(=O)N(Cc5ccccc5)C(=O)[C@@H]4CC[C@@H]23)cc1,inactive,inactive,inactive,inactive,inactive,
CC1(OC(=O)CCc2ccccc2)C(=O)C=C2C=C(c3ccsc3)OC=C2C1=O (stereo not given),inactive,inactive,inactive,inactive,inactive,
COC[C@H]1O[C@H](c2ccccc2)C=C[C@H]1OCc1cccc(Br)c1,inactive,inactive,inactive,inactive,inactive,
COC(=O)CCCC1=CC2=C(c3ccccc3)C(=O)C(C)(OC(=O)C3CCCC3)C(=O)C2=CN1Cc1ccc2c(c1)OCO2 (stereo not given),,inactive,inactive,inactive,inactive,-1.06% [at 1.12 µM]
COC(=O)C1=C(C(=O)OC)[C@@H]2N(Cc3ccccc3)c3ccccc3[C@@]23C[C@@H](C(=O)OC)N(C(=O)Nc2ccc(C(F)(F)F)cc2)C3=N1,inactive,inactive,inactive,inactive,inactive,
CC[C@@H](c1ccccc1)n1c(=O)n2n(c1=O)[C@H]1[C@H](O)[C@@H]3O[C@H]3C(=NOCc3ccccc3)[C@H]1CC2,inactive,inactive,inactive,inactive,inactive,
CC(C)[C@@H](OCc1ccccc1)[C@H](C)C=NOC[C@@H](O)COCc1ccco1,inactive,inactive,inactive,inactive,inactive,
COC(=O)CCC(=O)OC1(C)C(=O)C=C2C=C(C3CC3)N(CCc3c[nH]c4ccccc34)C=C2C1=O (stereo not given),inactive,inactive,inactive,inactive,inactive,
COc1cccc([C@@H]2Oc3ccc(Br)cc3C[C@@H]2OC(=O)N[S+](=O)([O-])c2ccc(C)cc2)c1,inactive,inactive,inactive,inactive,inactive,
CCCCC1=CC2=C(c3ccco3)C(=O)C(C)(OC(=O)c3ccc(OC)cc3)C(=O)C2=CN1CC1CC1 (stereo not given),inactive,inactive,inactive,inactive,inactive,
CCCNC(=O)OC[C@H]1O[C@H](CCON=C2C[C@@H](O)[C@@H](O)[C@@H]3[C@H]4C(=O)N(CC)C(=O)[C@@H]4CC[C@H]23)C=C[C@H]1Oc1ccc(OC)cc1,inactive,inactive,inactive,inactive,inactive,
C#CCN1C(=O)C2(CC(C)=C[C@@H](C)O2)c2c(Br)cccc21 (stereo not given in full),inactive,inactive,inactive,inactive,inactive,
CC[C@H]1OC(c2ccccc2)[C@H](C)[C@H]2O[C@@H]2[C@@H]1C(=O)OC (stereo not given in full),inactive,inactive,inactive,inactive,inactive,
Cc1cc2c(nc1C)CCCCN2C[C@H](C)ON=C[C@@H](C)[C@H](OCc1ccccc1)C(C)C,inactive,inactive,inactive,inactive,inactive,
O=C1CCCC(C(C(=O)OCc2ccccc2)C(=O)OCc2ccccc2)C1 (stereo not given),inactive,inactive,inactive,inactive,inactive,
COC(=O)CCCC1=CC2=CC(=O)C(C)(OC(=O)c3cccs3)C(=O)C2=CN1CCc1c[nH]c2ccccc12 (stereo not given),inactive,inactive,inactive,inactive,inactive,
COc1ccc(-c2nc3c(c4c2C[C@H](c2ccccc2)OC4)CN(C(=O)N[C@@H](C)c2ccccc2)CC3)c(C)c1,,inactive,1690 nM (active),inactive,inactive,3.19% [at 1.12 µM]
CC(=O)OC[C@H]1O[C@@H](ON=C2C[C@@H](O)[C@@H](O)[C@@H]3[C@H]4C(=O)N(C5CCCCC5)C(=O)[C@@H]4CC[C@@H]23)[C@H](OC(C)=O)[C@@H](OC(C)=O)[C@H]1OC(C)=O,inactive,inactive,inactive,inactive,inactive,
COC(=O)CCCC1=CC2=C(c3ccccc3)C(=O)C(C)(OC(=O)C3CCCC3)C(=O)C2=CN1Cc1ccc(OC)cc1 (stereo not given),,inactive,inactive,inactive,inactive,1.81% [at 1.12 µM]
COc1ccc(COC(=O)NN=C2C[C@@H](O)[C@@H](O)[C@@H]3[C@H]4C(=O)N(C[C@@H]5CCCO5)C(=O)[C@@H]4CC[C@H]23)cc1,inactive,inactive,inactive,inactive,inactive,
COC(=O)C[C@H]1c2ccccc2[C@@H]2C(=C[C@@H](C)[C@H]3C(=O)N(O)C(=O)[C@H]32)N1C(=O)OC,inactive,inactive,inactive,inactive,inactive,
COC(=O)c1c(C(=O)OC)c2c3ccccc3cc(C3CC3)n2c1C(=O)OC,inactive,inactive,inactive,inactive,inactive,
COCC=CC1=CC2=CC(=O)C(C)(OC(=O)c3cnc4ccccc4n3)C(=O)C2=CN1Cc1ccccc1 (stereo not given),inactive,inactive,inactive,inactive,inactive,
CC(=O)[C@@H]1[C@@H](C)N(Cc2ccccc2)C(=O)N[C@H]1c1ccccc1,inactive,inactive,inactive,inactive,inactive,
C=C(C)CCN1C(=O)NC(c2cccc(C(F)(F)F)c2)C(C(=O)OC)=C1C (stereo not given),inactive,inactive,inactive,inactive,inactive,

# From PubChem BioAssay (NCATS)
